Data from paper PMC9838217, “Structure of SALL4 zinc finger domain reveals link between AT-rich DNA binding and Okihiro syndrome”.

These sequences were tested against T1, SALL4 ZFC4 WT (HT-SELEX) (Mus musculus, UniProt Q8BX22 870-940) (assay: HT-SELEX; high values mean tight binding). Details: protein: recombinant; vector His6-GST; dsDNA, one strand shown.
T1 sequence: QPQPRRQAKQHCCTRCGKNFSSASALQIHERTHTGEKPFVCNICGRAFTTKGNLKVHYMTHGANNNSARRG
Summary of the method: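 A 100 µl reaction of 10 mM Tris–HCl pH 7.5, 50 mM NaCl, poly(dI-dC) and DTT held purified recombinant mouse SALL4 zinc finger cluster 4 (residues 870–940, 1 µg) and library DNA (1.5 µg first cycle, 200 ng later) for 10 min at room temperature. Complexes captured on Ni2+ beads were washed, PCR-amplified and reselected for up to 6 cycles, in triplicate, then MiSeq-sequenced and scanned for 6-mers. Binding signal is the read fraction of each canonical k-mer expressed as fold change over the initial random library.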

Sequence	binding signal [fold-change vs cycle 0]
AACTGA	1.35 ± 0.0349
AAGGTA	1.42 ± 0.048
CCTATA	1.35 ± 0.0444
ACTTGA	1.33 ± 0.0337
ACATGT	1.28 ± 0.0279
CATGAA	1.36 ± 0.0383
CTCTTC	1.02 ± 0.0449
CAAGTA	1.28 ± 0.0466
GTAGCA	0.6472 ± 0.00166
AAGATG	1.395 ± 0.00326
ACCAGT	0.8 ± 0.0267
AAACGA	1.06 ± 0.0291
AAGGGT	0.858 ± 0.0423
AATCCT	1.47 ± 0.0694
AGTTAC	1.44 ± 0.0411
CGAGAG	0.428 ± 0.0305
GAGGAA	0.874 ± 0.0788
AAGGAT	1.54 ± 0.0522
CATTGA	1.25 ± 0.0236
GCTTCC	0.35 ± 0.00821

Sequence	binding signal [fold-change vs cycle 0]
ATAAAC	2.24 ± 0.173
AACAAC	1.18 ± 0.0643
AATGCA	1.12 ± 0.0474
AGTCAG	0.822 ± 0.0342
ACCTTC	0.842 ± 0.0201
AGGTAA	1.45 ± 0.0617
GAAAAC	1.08 ± 0.0562
ACTAGG	0.871 ± 0.0329
CAATTA	1.91 ± 0.128
CTCGAG	0.462 ± 0.0432
ACTTCA	1.4 ± 0.0494
ATTTCA	2.56 ± 0.117
AATACC	1.3 ± 0.0373
AACTAG	1.31 ± 0.0615
CCCTTC	0.486 ± 0.0255
AGCATA	1.26 ± 0.0848
ACGAAG	0.736 ± 0.0281
AATCAG	1.32 ± 0.0871
GATCAA	1.21 ± 0.0612
ATGTAG	1.34 ± 0.0549
